Inconclusive results are not listed. Where a call stands in place of a potency, no number is given. The source made the active and inactive calls. Calls come from the whole dose curve; as a rule, active = well fitted inhibition curve with a large enough effect in the repeat runs; inconclusive = weak or mixed curves; inactive = flat fitted curve, though single readings scatter.
Target: Cytochrome P450 2D6 (Homo sapiens) (UniProt P10635)
Assay: Cytochrome P450 family 2 subfamily D member 6 (CYP2D6) small molecule antagonists: luciferase biochemical (cell-free) qHTS assay (AID 1645840); note: nearly all actives have a fitted effect of over 55% in size
Details: P450-Glo CYP2D6 enzyme, luciferin luminescence, 1 h; series mostly up to 57.4 µM
Procedure: National Center for Advancing Translational Sciences [NCATS] Assay Overview: Cytochrome P450 (CYP) enzymes are membrane-bound hemeproteins that play a key role in metabolism of drugs and xenobiotics. Assaying the effect of chemicals on CYP isozymes is useful to minimize the adverse drug reactions and toxicities in drug development process. Chemical compounds were tested for their effect on CYP enzyme activities by using P450-Glo (TM) screening systems (Promega Corporation, Madison, WI). These systems provide a luminescent method containing proluciferin substrates and are converted to luciferin products by CYP isozymes. The luciferin products formed are detected with a luciferin detection reagent, and the amount of light produced is proportional to CYP activity. P450-Glo (TM) CYP2D6 screening system (Catalog. No. V9890) was used to detect the compounds that interfere in CYP2D6 activity.
Assay Protocol Summary: Two ul of enzyme-substrate mix was dispensed into medium binding white/solid 1536-well plates (Greiner Bio-One North America Inc., Monroe, NC) using a Flying Reagent Dispenser (FRD, Aurora Discovery, San Diego, CA). […] The assay plates were incubated at room temperature for 10 min. Then 2 ul of NADPH regeneration solution was added to each well of the assay plates using an FRD and incubated at room temperature for 1 h. The reaction was stopped by adding 4 ul of detection reagent using an FRD and after 20 min incubation at room temperature, the luminescence signal was measured using a ViewLux plate reader (Perkin Elmer, Shelton, CT). Data were expressed as relative luminescence units.
Potency is the fitted concentration of half-maximal effect.

Chain of Cytochrome P450 2D6 (Homo sapiens) (P10635 whole entry, looked up): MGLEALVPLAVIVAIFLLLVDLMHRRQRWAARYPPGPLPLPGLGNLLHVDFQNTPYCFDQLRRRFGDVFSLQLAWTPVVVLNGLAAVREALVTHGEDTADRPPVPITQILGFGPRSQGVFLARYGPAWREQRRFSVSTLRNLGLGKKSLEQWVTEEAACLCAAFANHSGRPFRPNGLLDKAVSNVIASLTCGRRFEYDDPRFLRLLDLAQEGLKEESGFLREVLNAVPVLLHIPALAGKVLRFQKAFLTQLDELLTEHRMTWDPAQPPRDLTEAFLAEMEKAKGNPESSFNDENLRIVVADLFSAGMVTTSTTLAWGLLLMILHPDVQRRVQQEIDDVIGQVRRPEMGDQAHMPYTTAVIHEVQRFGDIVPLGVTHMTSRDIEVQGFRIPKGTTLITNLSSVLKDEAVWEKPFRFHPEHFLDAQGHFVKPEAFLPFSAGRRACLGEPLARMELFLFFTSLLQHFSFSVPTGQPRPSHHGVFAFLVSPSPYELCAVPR

| Compound | Potency |
| --- | --- |
| Cc1ccc(S(=O)(=O)NC2CCC(C(C)(C)C)CC2)cc1 (stereo not given) | inactive |
| Cc1ccc(S(=O)(=O)N[C@@H]2CCCC[C@H]2O)cc1 | inactive |
| COc1ccc(CCNc2nc(SCc3ccccc3Cl)nc3ccccc23)cc1OC | 0.756 µM (active) |
| Cc1ccc(-n2c(SCc3ccccc3F)nc3[nH]ncc3c2=O)cc1C | 16.9 µM (active) |
| OCCOCCOCCOCCOCCN1CCN(C(c2ccc(Cl)cc2)c2ccc(Cl)cc2)CC1 | 8.49 µM (active) |
| CCc1cccc(CC)c1-n1c(CC(C)C)c(C(=O)N2CCNCC2)cc(-c2nc(-c3ccc(Cl)cc3)cs2)c1=O | 9.52 µM (active) |
| COC(=O)c1c(SCC(=O)Nc2cc(C)cc(C)c2)[nH]c2ccccc2c1=O | inactive |
| CN(C)S(=O)(=O)n1cc(/C=C(\NC(=O)c2ccccc2)C(=O)NCCCn2ccnc2)c2ccccc21 | 0.0535 µM (active) |
| O=c1c2c(on1Cc1ccccc1)CCNCC2 | inactive |
| Cc1nc2c3ccccc3nc(NNC(=O)CCC(=O)N3CCN(c4ccccc4F)CC3)n2n1 | inactive |
| COc1cc(C(=O)NC(c2ccc(Cl)cc2)c2cc(Cl)c3cccnc3c2O)cc(OC)c1OC (stereo not given) | inactive |
| CCc1ccc(CNC(=O)C2CCCN(c3nnc(C)c4c(C)n(-c5ccccc5)nc34)C2)cc1 (stereo not given) | 10.7 µM (active) |
| C[S+](=O)([O-])Nc1ccc(-c2ccc3nc(-c4cccc(OC(F)(F)F)c4)[nH]c3c2)cc1 | inactive |
| COc1ccc(CNC(=O)C2CCCN(c3nnc(C)c4c(C)n(-c5ccc(C)cc5)nc34)C2)cc1 (stereo not given) | 19 µM (active) |
| Cc1ccc([S+](=O)([O-])NC2(c3ccccc3)CCCCC2)cc1 | inactive |
| CC(C)c1ccc(-n2ncc3c(=O)n(CC(=O)Nc4cc(F)ccc4Cl)cnc32)cc1 | inactive |
| COc1cc(C(c2c(C)[nH][nH]c2=O)c2c(C)[nH][nH]c2=O)ccc1OC(=O)c1ccccc1OC | inactive |
| CC(NC(=O)C(=O)Nc1c2c(nn1-c1ccccc1)CSC2)c1ccccc1 (stereo not given) | inactive |
| Cc1onc(-c2ccccc2Cl)c1C(=O)Cl | inactive |
| COCCn1c(SCC(=O)Nc2ccc(F)c(Cl)c2)nc2c(oc3ccccc32)c1=O | 2.39 µM (active) |

| Compound | Potency |
| --- | --- |
| COc1ccc(CNC(=O)Nc2ccc3c(c2)N(C)C(=O)c2ccccc2S3)cc1OC | 9.52 µM (active) |
| Cc1ccc(C2=CC(c3ccccc3C)n3c(nc4ccccc43)N2)cc1 (stereo not given) | 9.52 µM (active) |
| Cc1cccn2c(=O)cc(CSc3nnc(NC(=O)COc4ccccc4)s3)nc12 | inactive |
| COC(=O)C1=C(c2ccccc2)c2ccccc2S(=O)(=O)N1CC(=O)Nc1ccccc1Cl | 3.79 µM (active) |
| Cc1oc(-c2ccccc2F)nc1Cn1c(SCc2ccccc2F)nc2ccncc21 | 12 µM (active) |
| Cc1cccc(NC(c2ccccc2C)c2ccc3ccc(C)nc3c2O)n1 (stereo not given) | inactive |
| COc1ccc(CC(=O)Nc2c(C(=O)N3CCN(c4ccccc4F)CC3)oc3ccccc23)cc1OC | inactive |
| CCC(Sc1nc2ccccc2c2nc(CCn3cncc3C)nn12)C(=O)Nc1cccc(OC)c1 (stereo not given) | 12 µM (active) |
| Cc1ccc(Cn2c(CN3CCC(C(=O)NCCc4ccccc4)CC3)cc3ccccc32)cc1 | 0.0477 µM (active) |
| COc1ccc(Cn2c(SCc3ccc(C(=O)NC4CCCC4)cc3)nc3ccncc32)cc1 | 6.01 µM (active) |
| Cc1ccc(Cn2c(SCc3ccc(C(=O)N4CCCCCC4)cc3)nc3ccncc32)cc1 | 7.56 µM (active) |
| Cc1nnc(N2CCC(C(=O)NCCc3ccccc3Cl)CC2)c2nn(-c3ccccc3)c(C)c12 | 2.13 µM (active) |
| CCOC(=O)C1=C(O)c2ccccc2S(=O)(=O)N1C | inactive |
| Oc1cccc(C(Nc2ccccn2)c2ccc3cccnc3c2O)c1Cl (stereo not given) | 13.5 µM (active) |
| CC(C)[C@H]1CC[C@H](C)C[C@H]1O | inactive |
| CC(C)OCc1cc(CN2CCN(c3ccccc3)CC2)c(O)c2ncccc12 | inactive |
| COc1ccc2c(c1)CCc1sc(NC(=O)c3cccc(Br)c3)nc1-2 | inactive |
| CCCCCCCCC=CCCCCCCCC(=O)NCCOC(=O)CC(C(=O)O)S(=O)(=O)O (stereo not given) | 13.5 µM (active) |
| CCOC(=O)N1CCc2c(sc3c2c(=O)n(CCc2ccccc2)c(=O)n3CC(=O)Nc2cccc(C)c2)C1 | 1.07 µM (active) |
| Cc1ccc(/C=C2\C(=O)C3(C)CCC2C3(C)C)cc1 (stereo not given) | inactive |
